Several values for one entry are separate records, joined by “and”; a condition that tells them apart may be missing. Equal entries are not always repeated. Results filed as inconclusive are left out. A call without a number means that no potency is given here. Activity calls are given as the source filed them. Unless noted, the call rests on the fitted dose curve; in most records, active means well fitted curve in the direction sought with a large enough effect; inconclusive means small, poorly fitted or top-dose-only effect, or another doubt; inactive means no such curve, though single readings can be large; an effect the other way counts as inactive or inconclusive.
Tests used:
[1] = target: Thyrotropin receptor (Homo sapiens) (UniProt P16473); experiment: qHTS Assay for Antagonists of the Thyroid Stimulating Hormone Receptor (AID 488980); further: series mostly up to about 58 µM
Chain of Thyrotropin receptor (Homo sapiens) (P16473 whole entry, looked up): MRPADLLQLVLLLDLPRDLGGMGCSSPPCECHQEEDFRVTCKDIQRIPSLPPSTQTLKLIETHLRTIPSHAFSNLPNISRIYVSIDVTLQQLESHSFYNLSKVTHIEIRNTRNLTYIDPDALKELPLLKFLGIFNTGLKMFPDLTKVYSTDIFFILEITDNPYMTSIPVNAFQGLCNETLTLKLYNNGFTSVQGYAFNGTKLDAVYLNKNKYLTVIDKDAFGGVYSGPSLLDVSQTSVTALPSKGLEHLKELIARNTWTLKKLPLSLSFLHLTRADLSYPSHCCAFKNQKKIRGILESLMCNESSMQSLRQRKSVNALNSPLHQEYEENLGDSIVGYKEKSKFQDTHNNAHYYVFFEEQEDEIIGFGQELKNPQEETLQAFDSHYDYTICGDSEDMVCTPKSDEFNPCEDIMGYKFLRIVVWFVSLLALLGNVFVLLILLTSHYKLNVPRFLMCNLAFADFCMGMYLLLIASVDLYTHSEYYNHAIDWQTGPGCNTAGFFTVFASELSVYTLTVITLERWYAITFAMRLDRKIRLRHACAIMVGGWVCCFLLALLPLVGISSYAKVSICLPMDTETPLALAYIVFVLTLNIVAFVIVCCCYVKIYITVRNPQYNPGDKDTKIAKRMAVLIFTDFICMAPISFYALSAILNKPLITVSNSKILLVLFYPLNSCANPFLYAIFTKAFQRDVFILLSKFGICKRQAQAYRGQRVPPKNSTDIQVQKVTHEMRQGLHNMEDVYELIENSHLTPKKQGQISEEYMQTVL
Outline: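 TSHR-transfected HEK293 cells (2000/well) in HEPES-buffered HBSS with 70 uM RO 20-1724 were stimulated with 4 nM TSH (EC80, final) in the presence of compound. cAMP was measured by HTRF competition after lysis and 30 min at RT.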

[2] = target: D(1A) dopamine receptor (Homo sapiens) (UniProt P21728); experiment: HTS Assay for Allosteric Agonists of the Human D1 Dopamine Receptor: Primary Screen for Agonists (AID 488981)
Outline: (§1)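 Tetracycline-induced HEK293 T-REx cells force-coupled to calcium signalling were incubated overnight at 30 C and dye-loaded at room temperature. Calcium flux over 180 s after compound addition flagged agonists; a further 180 s read after EC20 dopamine flagged potentiators.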

[3] = target: D(1A) dopamine receptor (Homo sapiens) (UniProt P21728); experiment: HTS Assay for Allosteric Agonists of the Human D1 Dopamine Receptor: Primary Screen for Potentiators (AID 488982); further: potency means the concentration at half of the fitted maximal effect
Outline: as §1

[4] = target: D(1A) dopamine receptor (Homo sapiens) (UniProt P21728); experiment: HTS Assay for Allosteric Agonists of the Human D1 Dopamine Receptor: Primary Screen for Antagonists (AID 488983);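 further: calcium flux response to an EC80 dopamine challenge measured with no-wash dye; nearly all actives have a fitted effect of over 65% in size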
Outline: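 Calcium-flux read-out in inducible HEK293 T-REx cells expressing D1, dye-loaded 30–90 min at room temperature. Kinetic reads: 180 s after compound (agonist phase), then 180 s after an EC80 dopamine challenge.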

[5] = Validation screen for small molecules that induce genotoxicity in human embryonic kidney (HEK293T) cells expressing luciferase-tagged ELG1 (AID 493106); further: potency means the concentration at half of the fitted maximal effect
Outline: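 ELG1-luciferase reporter readout (ONE-Glo, 30 min, room temperature) after 16 hr compound treatment at 37 °C of HEK293T cells at 2,000 per well. Rising luminescence flags genotoxic stress.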

[6] = target: ATPase family AAA domain-containing protein 5 (Homo sapiens) (UniProt Q96QE3); experiment: Validation screen for small molecules that inhibit ELG1-dependent DNA repair in human embryonic kidney (HEK293T) cells expressing luciferase-tagged ELG1 (AID 493107);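 further: series mostly up to about 46 µM; inhibitors lower the ELG1-luciferase luminescence signal; nearly all actives have a fitted effect of over 70% in size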
Chain of ATPase family AAA domain-containing protein 5 (Homo sapiens) (Q96QE3 whole entry, looked up, the tested form may be a part): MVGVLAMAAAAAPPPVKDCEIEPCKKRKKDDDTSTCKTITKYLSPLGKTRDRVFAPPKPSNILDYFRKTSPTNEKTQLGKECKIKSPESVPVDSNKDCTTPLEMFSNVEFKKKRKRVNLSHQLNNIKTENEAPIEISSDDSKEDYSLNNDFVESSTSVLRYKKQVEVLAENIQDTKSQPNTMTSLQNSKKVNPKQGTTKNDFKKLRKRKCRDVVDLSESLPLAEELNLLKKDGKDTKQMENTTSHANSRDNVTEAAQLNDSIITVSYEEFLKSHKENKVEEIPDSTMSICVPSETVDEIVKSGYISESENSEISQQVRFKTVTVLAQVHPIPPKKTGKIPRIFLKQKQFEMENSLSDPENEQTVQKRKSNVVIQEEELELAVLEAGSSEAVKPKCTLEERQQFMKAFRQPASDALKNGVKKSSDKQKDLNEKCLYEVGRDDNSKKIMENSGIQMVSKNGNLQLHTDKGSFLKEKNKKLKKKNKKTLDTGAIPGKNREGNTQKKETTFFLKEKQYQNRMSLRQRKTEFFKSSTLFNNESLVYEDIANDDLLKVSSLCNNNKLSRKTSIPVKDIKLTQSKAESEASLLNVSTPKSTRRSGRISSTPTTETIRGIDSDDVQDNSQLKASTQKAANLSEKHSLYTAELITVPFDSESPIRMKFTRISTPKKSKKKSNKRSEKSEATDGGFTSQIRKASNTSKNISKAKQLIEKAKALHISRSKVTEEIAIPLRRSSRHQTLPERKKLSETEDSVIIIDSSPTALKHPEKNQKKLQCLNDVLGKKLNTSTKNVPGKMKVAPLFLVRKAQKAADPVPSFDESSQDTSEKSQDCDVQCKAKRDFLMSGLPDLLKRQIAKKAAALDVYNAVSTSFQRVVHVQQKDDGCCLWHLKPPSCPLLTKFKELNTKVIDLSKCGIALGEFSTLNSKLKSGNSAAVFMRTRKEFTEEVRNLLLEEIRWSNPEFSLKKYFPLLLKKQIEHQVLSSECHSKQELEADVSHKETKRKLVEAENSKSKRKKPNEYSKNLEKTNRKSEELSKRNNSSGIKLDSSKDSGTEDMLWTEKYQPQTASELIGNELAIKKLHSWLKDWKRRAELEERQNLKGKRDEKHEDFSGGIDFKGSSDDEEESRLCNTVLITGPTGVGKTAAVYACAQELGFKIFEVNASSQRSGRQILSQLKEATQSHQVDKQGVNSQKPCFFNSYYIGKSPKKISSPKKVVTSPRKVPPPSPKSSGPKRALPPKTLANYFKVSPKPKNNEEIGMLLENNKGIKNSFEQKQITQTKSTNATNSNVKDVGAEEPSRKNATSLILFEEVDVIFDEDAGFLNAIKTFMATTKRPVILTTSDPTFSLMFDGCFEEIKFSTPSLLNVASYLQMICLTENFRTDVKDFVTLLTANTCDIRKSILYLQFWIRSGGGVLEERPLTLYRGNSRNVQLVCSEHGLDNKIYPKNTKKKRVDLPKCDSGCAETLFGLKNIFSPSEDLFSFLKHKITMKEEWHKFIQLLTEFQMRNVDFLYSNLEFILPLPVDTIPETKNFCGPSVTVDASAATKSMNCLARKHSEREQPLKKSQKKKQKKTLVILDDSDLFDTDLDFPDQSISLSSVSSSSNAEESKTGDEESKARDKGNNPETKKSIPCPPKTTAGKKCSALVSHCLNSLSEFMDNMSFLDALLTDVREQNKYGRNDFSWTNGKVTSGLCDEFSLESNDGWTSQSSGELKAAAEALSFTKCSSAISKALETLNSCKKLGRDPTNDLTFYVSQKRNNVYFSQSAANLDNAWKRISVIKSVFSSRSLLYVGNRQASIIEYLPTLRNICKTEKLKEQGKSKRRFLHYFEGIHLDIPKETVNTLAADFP
Outline: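 Luciferase read-out, ONE-Glo, 30 min at room temperature, follows 16 h co-exposure at 37 C of compound and the DNA-damaging agent 5-fluorouridine. Cells: HEK293T with ELG1-luciferase fusion, 2,000 per well, DMSO as vehicle.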

[7] = Nrf2 qHTS screen for inhibitors: Validation (AID 493153; active means well fitted inhibition curve with a large enough effect in the main read-out, with a control signal flat, not every such curve was filed as active); settings: Potency: luciferase luminescence; viability change: measured here: cytotoxicity max response
Outline: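 Concentration-response on A549 ARE_Fluc reporter cells exposed 18-24 h at 37 C, 5% CO2. Cytotoxicity read first by CellTiter-Fluor fluorescence (Ex 405/Em 525), then Nrf2 inhibition by BugLite luminescence after 15 min.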

[8] = target: Galactokinase (Homo sapiens) (UniProt P51570); experiment: qHTS Validation Assay for Inhibitors of Human Galactokinase (GALK) (AID 493189)
Outline: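 GALK (5 nM) with 35 uM ATP and 100 uM galactose in HEPES pH 8.0 with MgCl2, NaCl, DTT and BSA. Reaction ran 1 h at room temperature. Residual ATP read by Kinase-Glo Plus luminescence.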

[9] = target: Peptidyl-prolyl cis-trans isomerase NIMA-interacting 1 (Homo sapiens) (UniProt Q13526); experiment: qHTS Validation Assay to Find Inhibitors of Pin1 (AID 504536; active means well fitted inhibition curve with a large enough effect in the polarisation, with a control signal flat, not every such curve was filed as active; the % refers to the polarisation)
Chain of Peptidyl-prolyl cis-trans isomerase NIMA-interacting 1 (Homo sapiens) (Q13526 whole entry, looked up): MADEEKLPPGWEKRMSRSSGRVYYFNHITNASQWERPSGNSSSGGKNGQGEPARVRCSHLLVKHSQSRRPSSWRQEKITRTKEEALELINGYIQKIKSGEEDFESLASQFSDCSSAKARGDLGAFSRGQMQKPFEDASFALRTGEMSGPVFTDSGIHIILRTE
Outline: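 Fluorescence polarization competition: compounds (titration) displace HiFluor-488-labeled Pin1-1b peptide from Pin1 (0.3 uM final) in pH 7.5 HEPES buffer with DTT, 10 min at room temperature; %Activity normalized to no-enzyme wells, curves fitted.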

[10] = target: Phosphoglycerate kinase, glycosomal (Trypanosoma brucei brucei) (UniProt P07378); experiment: qHTS Validation Assay to Find Inhibitors of Phosphoglycerate Kinase (AID 504547)
Chain of Phosphoglycerate kinase, glycosomal (Trypanosoma brucei brucei) (P07378 whole entry, looked up): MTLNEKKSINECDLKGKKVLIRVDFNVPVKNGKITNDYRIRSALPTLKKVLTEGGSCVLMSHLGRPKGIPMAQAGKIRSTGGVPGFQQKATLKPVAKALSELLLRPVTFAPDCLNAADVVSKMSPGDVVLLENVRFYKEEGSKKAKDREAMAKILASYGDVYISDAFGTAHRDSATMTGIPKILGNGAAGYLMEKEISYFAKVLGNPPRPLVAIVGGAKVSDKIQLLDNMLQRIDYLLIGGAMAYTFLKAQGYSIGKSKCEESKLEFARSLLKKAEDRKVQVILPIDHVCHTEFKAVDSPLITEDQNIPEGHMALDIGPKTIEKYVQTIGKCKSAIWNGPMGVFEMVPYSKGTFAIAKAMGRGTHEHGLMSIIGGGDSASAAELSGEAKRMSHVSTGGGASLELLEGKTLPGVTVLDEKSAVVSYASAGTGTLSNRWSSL
Outline: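 In TEA buffer (100mM, pH 7.6) containing 5mM MgCl2 and 0.01% Tween-20, the GAPDH-coupled PGK reaction proceeded for 60 minutes at room temperature before a single luminescence reading using Kinase-Glo Plus.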

[11] = target: phosphoglycerate mutase (Leishmania major) (UniProt Q4Q090); experiment: qHTS Validation Assay to Find Inhibitors of Phosphoglycerate Mutase (AID 504548); settings: Potency: inhibition qHTS; further: potency means the concentration at half of the fitted maximal effect
Chain of phosphoglycerate mutase (Leishmania major) (Q4Q090 1-553): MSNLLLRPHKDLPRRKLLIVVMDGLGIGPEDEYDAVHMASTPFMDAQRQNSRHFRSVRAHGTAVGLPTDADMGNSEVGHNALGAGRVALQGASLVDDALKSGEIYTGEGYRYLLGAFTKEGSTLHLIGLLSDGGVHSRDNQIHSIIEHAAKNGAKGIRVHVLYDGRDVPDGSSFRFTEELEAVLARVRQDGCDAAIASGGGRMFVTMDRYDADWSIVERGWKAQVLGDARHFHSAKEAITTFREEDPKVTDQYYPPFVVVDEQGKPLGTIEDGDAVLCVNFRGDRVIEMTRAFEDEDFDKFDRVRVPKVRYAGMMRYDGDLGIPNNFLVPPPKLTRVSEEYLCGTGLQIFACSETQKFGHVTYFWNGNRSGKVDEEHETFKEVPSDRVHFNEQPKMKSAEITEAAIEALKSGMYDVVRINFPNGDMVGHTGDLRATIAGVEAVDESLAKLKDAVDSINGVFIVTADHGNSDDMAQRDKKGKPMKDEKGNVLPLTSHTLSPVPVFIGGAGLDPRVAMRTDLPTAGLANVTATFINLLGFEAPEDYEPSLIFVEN
Outline: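 L. major PGAM (1.25nM final) was added to substrate buffer and pinned compound, incubated 45 minutes at room temperature, then Kinase-GloPlus added; luminescence read after 10 minutes. Buffer: 100 mM TEA pH 7.6, 5 mM MgCl2, 0.01% Tween-20.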

[12] = target: Ubiquitin carboxyl-terminal hydrolase 1 (Homo sapiens) (UniProt O94782); experiment: Inhibitors of USP1/UAF1: Pilot qHTS (AID 504865); further: nearly all actives have a fitted effect of over 35% in size; further: potency means the concentration at half of the fitted maximal effect
Chain of Ubiquitin carboxyl-terminal hydrolase 1 (Homo sapiens) (O94782 whole entry, looked up): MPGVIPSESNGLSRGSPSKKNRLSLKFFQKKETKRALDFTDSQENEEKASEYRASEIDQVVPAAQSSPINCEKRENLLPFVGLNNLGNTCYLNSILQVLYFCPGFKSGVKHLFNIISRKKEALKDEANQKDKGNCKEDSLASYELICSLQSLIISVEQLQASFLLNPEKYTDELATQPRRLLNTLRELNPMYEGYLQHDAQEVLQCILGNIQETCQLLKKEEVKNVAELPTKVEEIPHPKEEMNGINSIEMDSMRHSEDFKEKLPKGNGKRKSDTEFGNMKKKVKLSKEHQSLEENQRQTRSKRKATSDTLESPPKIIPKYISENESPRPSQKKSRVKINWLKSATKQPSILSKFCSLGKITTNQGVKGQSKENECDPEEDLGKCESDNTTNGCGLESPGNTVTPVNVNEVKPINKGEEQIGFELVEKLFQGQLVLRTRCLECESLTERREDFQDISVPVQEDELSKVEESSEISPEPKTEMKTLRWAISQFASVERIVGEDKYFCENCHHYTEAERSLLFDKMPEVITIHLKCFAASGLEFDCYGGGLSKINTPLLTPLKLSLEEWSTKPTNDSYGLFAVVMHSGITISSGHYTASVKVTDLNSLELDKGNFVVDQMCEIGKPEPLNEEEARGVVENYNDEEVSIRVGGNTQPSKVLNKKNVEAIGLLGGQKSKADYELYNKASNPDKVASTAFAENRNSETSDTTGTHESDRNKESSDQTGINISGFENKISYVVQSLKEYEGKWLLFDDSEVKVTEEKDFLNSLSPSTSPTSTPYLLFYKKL
Outline: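 USP1/UAF1 complex at 1 nM preincubated 15 min at room temperature with compound, then Ub-Rho substrate added at 150 nM final. Fluorescence (480/540 nm) read kinetically in 50 mM HEPES pH 7.8, 0.5 mM EDTA, 1 mM TCEP, 0.1 mg/ml BSA, 0.01% Tween-20.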

[13] = qHTS for Inhibitors of ATXN expression: Validation of Cytotoxic Assay (AID 588349)
Outline: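 Cytotoxicity counter-screen: ATP-based luminescent viability (CellTiter Glo) after 72 hr exposure of HEK293 cells to a compound titration at 37 degrees C.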

[14] = qHTS for Inhibitors of ATXN expression: Validation (AID 588378); further: nearly all actives have a fitted effect of over 75% in size; further: potency means the concentration at half of the fitted maximal effect
Outline: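 HEK293 cells carrying ATXN2-firefly luciferase reporter, treated with compound 24 h at 37 °C. Viability read first by CellTiter-Fluor (405/525 nm), then reporter expression by Bright-Glo luminescence; controls were a known ATXN2 expression inhibitor and a luciferase inhibitor.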

[15] = Validation screen for small molecules that induce DNA re-replication in SW480 colon adenocarcinoma cells (AID 504364); further: potency means the concentration at half of the fitted maximal effect
Outline: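 Image-based DNA content read-out: Hoechst stain 40 min, total nuclear fluorescence intensity (ex 405 nm, em 500-530 nm) after 48 h compound exposure of 250 SW480 cells/well at 37 C, 5% CO2, versus DMSO vehicle.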

[16] = target: Estrogen receptor (Homo sapiens) (UniProt P03372); experiment: qHTS assay for small molecule agonists of estrogen receptor alpha signaling (AID 588514; calls by dose curve; further: nearly all actives have a fitted effect of over 70% in size)
Outline: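 EC50 and efficacy came from Hill fits of beta-lactamase reporter signal (CCF4 dye, 2 h at room temperature) scaled between DMSO and 20 nM 17-beta-estradiol. Agonist mode: HEK293 ER-alpha-UAS-bla cells in charcoal/dextran-stripped serum medium, 18 h compound exposure at 37 C.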

[17] = target: ATP-dependent 6-phosphofructokinase (Trypanosoma brucei brucei) (UniProt O15648); experiment: qHTS Assay to Find Inhibitors of T. brucei phosphofructokinase: hit validation (AID 492961);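 further: luminescence reports ADP formed as PFK phosphorylates fructose-6-phosphate with ATP; series mostly up to about 51 µM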
Chain of ATP-dependent 6-phosphofructokinase (Trypanosoma brucei brucei) (O15648 whole entry, looked up): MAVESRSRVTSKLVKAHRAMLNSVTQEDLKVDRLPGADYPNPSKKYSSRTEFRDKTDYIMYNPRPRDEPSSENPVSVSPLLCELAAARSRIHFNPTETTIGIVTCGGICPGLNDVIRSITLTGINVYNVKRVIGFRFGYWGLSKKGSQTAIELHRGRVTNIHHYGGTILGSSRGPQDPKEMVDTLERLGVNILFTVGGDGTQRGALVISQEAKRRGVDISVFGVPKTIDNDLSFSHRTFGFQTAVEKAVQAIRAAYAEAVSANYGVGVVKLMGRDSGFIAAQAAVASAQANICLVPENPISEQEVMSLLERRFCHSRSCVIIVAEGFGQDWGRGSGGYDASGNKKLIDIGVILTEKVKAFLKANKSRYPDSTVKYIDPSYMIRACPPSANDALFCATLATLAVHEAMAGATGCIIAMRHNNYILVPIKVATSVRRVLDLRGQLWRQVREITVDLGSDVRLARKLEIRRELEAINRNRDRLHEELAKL
Outline: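 Percent activity derived from corrected luminescence, normalized between 0x and 1x enzyme controls, then fitted to concentration-response curves. Conditions: 1.25 nM PFK, 0.1 mM ATP, 0.5 mM F6P, 45 min RT.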

| Compound | outcome [1] | outcome [2] | Potency [3] | Potency [4] | Potency [5] | outcome [6] | Potency [7] | viability change [7] [%] | outcome [8] | outcome [9] | Potency [10] | Potency [11] | Potency [12] | outcome [13] | Potency [14] | Potency [15] | outcome [16] | outcome [17] |
| --- | --- | --- | --- | --- | --- | --- | --- | --- | --- | --- | --- | --- | --- | --- | --- | --- | --- | --- |
| OC(CN1CCN(c2cccc(Cl)c2)CC1)C(c1ccccc1)c1ccccc1 (stereo unspecified) | inactive | inactive | inactive | inactive | inactive | inactive | inactive | 1.98 | inactive | inactive | inactive | inactive | inactive | inactive | inactive |  |  |  |
| C[C@H](Cc1ccc(O)c(O)c1)[C@@H](C)Cc1ccc(O)c(O)c1 | inactive |  |  | inactive | inactive |  |  |  | inactive |  | inactive | inactive |  |  | 22.4 µM (active) | inactive |  |  |
| CC(=O)O[C@H]1C(=O)[C@@]2(C)C([C@H](OC(=O)c3ccccc3)[C@]3(O)C[C@H](OC(=O)[C@H](O)[C@@H](NC(=O)c4ccccc4)c4ccccc4)C(C)=C1C3(C)C)[C@]1(OC(C)=O)CO[C@@H]1C[C@@H]2O (stereo partly specified) | inactive | inactive | inactive | inactive | inactive |  |  |  | inactive |  | inactive | inactive | inactive |  |  | 0.0092 µM (active) |  |  |
| O=C(c1ccccc1)c1ccc2n1CCC2C(=O)O (stereo unspecified) |  | inactive | inactive | inactive | inactive | inactive | inactive | 0.0927 | inactive | inactive | inactive | inactive | inactive | inactive | inactive | inactive |  |  |
| CC1(C)NC(=O)N(c2ccc([N+](=O)[O-])c(C(F)(F)F)c2)C1=O | inactive | inactive | inactive | inactive | inactive | inactive |  |  | inactive | inactive | inactive | inactive | inactive | inactive | inactive | inactive |  |  |
| Nc1nc(OCc2ccccc2)c2[nH]cnc2n1 | inactive | inactive | inactive | inactive |  | inactive | inactive | 10.1 | inactive | inactive | inactive | inactive | inactive |  | inactive | inactive |  |  |
| O=C(O)c1cccnc1Nc1cccc(C(F)(F)F)c1 |  | inactive | inactive | inactive | inactive | inactive |  |  | inactive | inactive | inactive | inactive | inactive | inactive | inactive | inactive |  |  |
| CC(C)c1ccc2c(c1)c(SC(C)(C)C)c(CC(C)(C)C(=O)O)n2Cc1ccc(Cl)cc1 | inactive | inactive | inactive | inactive | inactive | inactive |  |  | inactive | inactive | inactive | inactive | 25.1 µM (active) and 50.1 µM (active) |  |  | inactive |  |  |
| CC(=O)N1CCN(c2ccc(OC[C@H]3CO[C@](Cn4ccnc4)(c4ccc(Cl)cc4Cl)O3)cc2)CC1 | inactive |  | inactive |  |  |  |  |  | inactive | inactive | inactive | inactive |  |  |  | inactive | inactive |  |
| O=Nc1c(-c2c(O)[nH]c3cc(Br)ccc23)[nH]c2ccccc12 | inactive | inactive | inactive |  | 0.92 µM (active) |  |  |  | inactive | inactive |  | 21.3 µM (active) | inactive |  | inactive | inactive |  |  |
| O=C1NC(=O)C(c2ccccc2[N+](=O)[O-])=C1Nc1ccc(O)c(Cl)c1 | inactive | inactive | 5.17 µM (active) | inactive | inactive |  | inactive | 5.73 | inactive | inactive | inactive | inactive | inactive | inactive | inactive |  |  |  |
| Cc1c(OCC(F)(F)F)ccnc1CS(=O)c1nc2ccccc2[nH]1 (stereo unspecified) | inactive | inactive | inactive | inactive | inactive |  |  |  | inactive | inactive | inactive | inactive | inactive | inactive |  | inactive |  | inactive |
| O=c1oc2cc(O)ccc2s1 |  |  |  |  |  |  |  |  |  |  |  |  | inactive |  |  |  |  | inactive |
| O=C(NC(Cc1cc(=O)[nH]c2ccccc12)C(=O)O)c1ccc(Cl)cc1 (stereo unspecified) |  |  |  |  |  |  |  |  |  |  |  |  | inactive |  |  |  |  | inactive |
| CCN(CCO)CCCC(C)Nc1ccnc2cc(Cl)ccc12 (stereo unspecified) |  |  |  |  |  |  |  |  |  |  |  |  | inactive |  |  |  |  | inactive |
| O=P(O)(O)C(O)(Cn1ccnc1)P(=O)(O)O |  |  |  |  |  |  |  |  |  |  |  |  | inactive |  |  |  |  | inactive |
| CCCCCCCCCCCCCCCCCCCCCCO |  |  |  |  |  |  |  |  |  |  |  |  | inactive |  |  |  |  | inactive |

Reference: PubChem BioAssay (NCATS)
